# Most compounds without a hit are left out; they make up all but 19% or so of the library.
# DT40 TDP1 no CPT: qHTS for Inhibitors of human tyrosyl-DNA phosphodiesterase 1 (TDP1): qHTS in cells in absence of CPT; DT40 Tdp1-/- hTDP1 cells, no CPT, ATP luminescence, 48 h; Potency, µM (highest dose often 46.2 µM), inactives show at the top dose activity change, negative = growth inhibition, actives largely listed as inhibitors; AID 686978, 2013; 420,000 tested, 15% active; further: potency means the concentration at half of the fitted maximal effect; nearly all actives have a fitted effect of over 55% in size
#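 DT40 Tdp1-/-;hTDP1 cells, no CPT (DMSO vehicle only), 400 cells/well; compounds pin-transferred; ≥48 hr, 37 °C; CellTiter-Glo 30 min RT dark, luminescence read.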
# DT40 TDP1 CPT: DT40-hTDP1 cell growth loss with CPT | chicken DT40 Tdp1-/-;hTDP1 cells + 20 nM CPT, ATP luminescence, 48 h | Potency, µM (highest dose often 46.2 µM), inactives show top-dose activity change, negative = growth inhibition, actives largely listed as inhibitors | 420,000 tested, 12% active | AID 686979; further: potency means the concentration at half of the fitted maximal effect; nearly all actives have a fitted effect of over 55% in size
#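 Chicken DT40 Tdp1-/- cells complemented with human TDP1, 400 cells/well, exposed to compounds plus 20 nM camptothecin for at least 48 h at 37 C; viability read as ATP content by CellTiter-Glo luminescence.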
# TDP1 block: blocks human tyrosyl-DNA phosphodiesterase 1; recombinant TDP1, AlphaScreen DNA substrate cleavage; Potency, µM (doses to about 130 µM), inactives show top-dose activity change, negative = inhibition, usual class: inhibitors; 350,000 tested, 0.28% active; AID 485290; further: potency means the concentration at half of the fitted maximal effect; nearly all actives have a fitted effect of over 40% in size
# Target sequence (Q9NUW8 whole entry, looked up): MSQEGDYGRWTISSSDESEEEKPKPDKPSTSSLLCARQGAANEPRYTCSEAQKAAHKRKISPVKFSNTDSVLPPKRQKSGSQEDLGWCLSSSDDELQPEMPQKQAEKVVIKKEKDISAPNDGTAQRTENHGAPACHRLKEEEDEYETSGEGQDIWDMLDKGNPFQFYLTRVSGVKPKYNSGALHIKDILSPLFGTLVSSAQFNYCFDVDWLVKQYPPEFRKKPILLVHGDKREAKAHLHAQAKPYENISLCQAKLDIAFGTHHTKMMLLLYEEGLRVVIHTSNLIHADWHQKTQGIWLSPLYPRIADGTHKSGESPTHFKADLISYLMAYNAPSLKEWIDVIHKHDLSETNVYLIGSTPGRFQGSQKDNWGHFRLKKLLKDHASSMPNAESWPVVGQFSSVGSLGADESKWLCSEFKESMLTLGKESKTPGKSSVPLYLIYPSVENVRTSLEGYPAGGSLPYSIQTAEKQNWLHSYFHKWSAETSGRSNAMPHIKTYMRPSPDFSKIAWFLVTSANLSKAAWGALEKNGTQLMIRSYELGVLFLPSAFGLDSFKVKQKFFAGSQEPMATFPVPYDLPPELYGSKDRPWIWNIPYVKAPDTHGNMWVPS
#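 Tdp1 1 nM final; 15 min RT w/ cpd; substrate 15 nM, 5 min; beads 10 ug/ml, 10 min; AlphaScreen read. Neg ctrl: no enzyme.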
# Giardia kill: kills Giardia lamblia; Giardia lamblia trophozoite viability; activity change, % at 7.66 µM, hits read low; 340,000 tested, 0.15% active; in the data active means activity change below about -80%; inconclusive means between about -30% and that limit;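 further: parasites exposed to compound for two days anaerobically before the ATP read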
#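 Trophozoites 100 cells/well + cpd; 48 hrs, 37 deg C, anaerobic. ATPLite 1-Step added, 15-30 min RT, luminescence read (ATP-based viability).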
# IL1B secr inh: inhibitors of inflammasome signaling (IL-1 beta secretion). THP-1 LPS/ATP IL-1B secretion, AlphaLISA, 16 h; hits give low values. activity change, % at 57.5 µM. 360,000 tested, 4.7% active. AID 743279; in the data active means activity change below about -50%; inconclusive means mostly about -30% to -49%
#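 Secreted IL-1B measured by AlphaLISA bead assay after 16 h compound exposure of THP-1 cells; compounds (final up to 57.5 uM) added 1 h before LPS (250 ng/mL) and ATP (1.25 mM) stimulation; lower signal means less secretion.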
# ELG1 repair inh: inhibitors of ELG1-dependent DNA repair in HEK293T cells. 330,000 tested, 2.3% active. Potency, µM (highest dose often 46.1 µM), for the others: at the top dose activity change, negative = inhibition, most hits filed as inhibitors. AID 504467. HEK293T ELG1-luciferase reporter, luminescence, 16 h; DNA damage induced by 5-fluorouridine; further: potency means the concentration at half of the fitted maximal effect; nearly all actives have a fitted effect of over 55% in size
#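 HEK293T cells expressing luciferase-tagged ELG1 (2,000/well) received 5-Fluorouridine plus compound or DMSO for 16 hr at 37 °C. Luciferase was read by ONE-Glo luminescence after 30 min at room temperature.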
# Active calls of the source: *; ? = inconclusive; nt = no result shown; [ ] = remark or other dose. Unless noted, the call rests on the fitted dose curve; in most records, active means well fitted curve in the direction sought with a large enough effect; inconclusive means small, poorly fitted or top-dose-only effect, or another doubt; inactive means no such curve, though single readings can be large; an effect the other way counts as inactive or inconclusive. On the % scale 0 is the no-effect control and ±100 the full control effect.
SMILES,DT40 TDP1 no CPT,DT40 TDP1 CPT,TDP1 block,Giardia kill,IL1B secr inh,ELG1 repair inh
COc1cccc(N2CCN(c3ccc4nnc(CCC(=O)O)n4n3)CC2)c1,-1%,4%,0%,nt,nt,nt
COc1cc(/C=N/NC(=O)c2cccnc2)ccc1OC(=O)c1cc(OC)c(OC)c(OC)c1,?,-19%,?,23,62,?
Fc1ccccc1/C=C1\CCCC2=C1NC(=S)NC2c1ccccc1F (stereo not given),?,?,8%,4,-5,?
CC(C)(C)c1ccccc1NC(=S)NC1CCCCC1,18µM*,?,8%,-1,2,-17%
O=C(CN1C(=O)CC(c2ccco2)Sc2ccccc21)Nc1cccc(C(F)(F)F)c1 (stereo not given),nt,nt,-7%,nt,nt,nt
COc1ccc(CC(=O)NCC2CCCN(Cc3ccc(OC(F)(F)F)cc3)C2)cc1 (stereo not given),18µM*,0%,nt,-18,-22,-9%
CCOC(=O)[C@H]1[C@H]2COc3ccc(Cl)cc3[C@@H]2N2C(=O)c3cc(Cl)ccc3NC(=O)[C@@]12C,?,13µM*,2%,-24,-18,?
CC(Sc1nn(-c2ccc(F)cc2)c(=S)s1)C(=O)c1c(N)n(C)c(=O)n(C)c1=O (stereo not given),13µM*,?,-8%[0.505 µM],-9,-6,3%
O=C(Nc1cccc(-c2ccc(N3CCCCC3)nn2)c1)c1ccco1,13µM*,?,nt,?,-9,?
COc1ccccc1N1CCN(C(=O)c2nc(SC)ncc2Cl)CC1,1µM*,1µM*,4%,nt,nt,nt
CCn1c(SCC(=O)NCc2ccco2)nnc1C1CCCC1,21%,7%,8%,6,-14,-4%
CCOc1ccccc1N1CCN(c2nc3ccccc3nc2C(C#N)C(=O)OC)CC1 (stereo not given),15µM*,23µM*,6%,9,18,-20%
COc1cc(Br)cc(C=Nc2cccc(C(F)(F)F)c2)c1O,?,?,1%,6,-50*,16%
COCC(=O)Nc1cc(C(=O)N2CCCC(C(N)=O)C2)cc2nc(-c3ccccc3)n(C)c12 (stereo not given),-11%,1%,nt,nt,nt,nt
COc1cccc(CNc2nn[nH]n2)c1OC,4%,8%,-3%,-26,0,-5%
Cc1ccc(NS(=O)(=O)c2cc(-c3cnc(C4CC4)o3)ccc2C)cc1Cl,5.2µM*,7.3µM*,6%,nt,nt,nt
N#Cc1nc(NCCCO)nc(Nc2ccccc2)n1,nt,nt,6%,nt,nt,nt
CCCCC[C@H](O)/C=C\[C@H]1[C@H](C/C=C\CCCC(=O)O)[C@@H](O)C[C@H]1O (tested in a mixture with another compound),nt,nt,2%[56.1 µM],nt,nt,nt
Cc1cc(-c2cc(C(=O)NCc3ccccc3)on2)nc(S(C)(=O)=O)n1,5.8µM*,7.3µM*,2%,-2,-103*,?
COc1cccc(NC(=O)CCN2CCN(c3ccccc3)CC2)c1,10µM*,?,nt,nt,nt,nt
COc1ccc(Nc2ccnc3ccccc23)cc1,16µM*,13µM*,6%,-4,?,16µM*
COc1cc(/C=N/NC(=O)Cc2ccc(Br)cc2)cc(OC)c1O,-24%,8%,-2%,3,16,?
CCOc1cc(/C=C(\C#N)c2nc3ccccc3[nH]2)ccc1OC(C)C(=O)O (stereo not given),-7%,6%,nt,2,10,13%
CN1CC(=O)N/C1=N/C(=O)Nc1cccc(Cl)c1,0%,-2%,6%,nt,nt,nt
O=C(c1cc(S(=O)(=O)N2CCCC2)c[nH]1)N1CCN(c2cccc(Cl)c2)CC1,-65%,?,0%,nt,nt,nt
SMILES,DT40 TDP1 no CPT,DT40 TDP1 CPT,TDP1 block,Giardia kill,IL1B secr inh,ELG1 repair inh
CCN(CC)CCCNC(=O)CN1N=C(c2ccc(OC)cc2)CCC1=O,22%,0%,-3%,-10,27,0%
O=C1/C(=C\c2ccco2)NC(=S)N1c1ccccc1,29µM*,-13%,0%,0,-22,?
CCOc1ccc(NC(=O)CSc2nnc3scc(-c4ccc(Cl)cc4)n23)cc1,?,-29%,nt,nt,nt,nt
Cc1cc(C)nc(NC(N)=NCCc2c[nH]c3ccccc23)n1,9.2µM*,21µM*,4%,6,-95*,?
O=C(COC(=O)C1CCN(c2ccc(C(F)(F)F)cn2)CC1)Nc1ccc(F)cc1[N+](=O)[O-],-20%,?,7%,44,34,21%
O=C(COC(=O)CCC1CCCC1)Nc1ccccc1Br,-7%,-24%,79µM*,-13,0,9%
Cc1ccc(NC(=O)C2CCN(c3ncnc4c3nc3n4CCCCC3)CC2)nc1,21µM*,23µM*,3%,-21,-17,?
COc1ccc(NC(=O)C2CCCN(S(=O)(=O)c3ccc4c(c3)CCCN4C(C)=O)C2)cc1Cl (stereo not given),?,21µM*,2%,-12,27,?
COc1cc(OC)c(OC)cc1/C=C/c1nc2cc3ccccc3cc2c(=O)n1-c1ccc(F)cc1F,8.2µM*,12µM*,10%,nt,nt,nt
CC(C)C1C(=O)N(Cc2cn(CCC3OCCO3)nn2)CCS(=O)(=O)N1Cc1ccc(-c2ccc(F)nc2)cc1 (stereo not given),16µM*,?,nt,nt,8,nt
COc1ccc(C(=O)Nc2ccc3nc(SCC(=O)N4CCOCC4)sc3c2)cc1,?,?,4%,nt,nt,nt
O=C(NC(=O)c1cccc(F)c1)OC[C@@H]1CCCN2CCCC[C@H]12,-8%,10%,0%,-19,4,12%
CCOC(=O)[C@]12CCCC=C1N(Cc1cccc3ccccc13)C(=O)[C@H](CC(=O)NCc1ccc(C)o1)C2,?,?,nt,nt,-2,nt
Cc1cc(C)c2c(-n3cccc3)c(C(=O)NCC(C)c3ccccc3)sc2n1 (stereo not given),21µM*,21µM*,11%,nt,nt,nt
CC1=C(C(=O)N2CCOCC2)CC(CC(=O)NCc2cccs2)C(=O)N1Cc1ccc(C(C)(C)C)cc1 (stereo not given),?,15µM*,nt,nt,22,nt
Nc1cnccn1,-1%,-3%,nt,nt,nt,nt
